Screening results: PubChem BioAssay, National Center for Advancing Translational Sciences (NCATS)
KDM5B inhibitor = Primary screen for KDM5B Histone Demethylases FDH-coupled qHTS; Lysine-specific demethylase 5B (Homo sapiens), Q9UGL1; KDM5B demethylase, FDH-coupled NADH fluorescence (FDH is formaldehyde dehydrogenase); Potency, µM (titrated, usually from 57.7 µM), most hits filed as inhibitors; 220,000 tested, 2.6% active; active = well fitted inhibition curve with a large enough effect; note: 0% is about no effect; nearly all actives have a fitted effect of over 70% in size
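Inhibition is measured as reduced NADH fluorescence generation from FDH coupling to formaldehyde release. Truncated KDM5BΔAP at 200 nM final acts on H3K4me3 peptide (12.5 µM in substrate mix) in pH 7.5 HEPES buffer with Tween-20, 30 min, room temperature.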
The depositor's hits bear a star. The full list was thinned out, with hits kept by preference. Potency is the fitted concentration of half-maximal effect.

What do the screens show for `OCCC1CN(CCOc2ccc(F)cc2)CCN1CC1CCCCC1` (centres undefined)?
KDM5B inhibitor: inactive

Results for CC(C)NC(=O)c1ccc2c(c1)N(C(=O)c1ccc(F)cc1)CC2 ?
KDM5B inhibitor: inactive

Results for CCC(O)c1cc2n(n1)CCCN(C(=O)CCc1ccsc1)C2 (centres undefined) ?
KDM5B inhibitor: inactive

How did COc1ccc2ccc(OCc3nc(C(=O)N4CC(N5CCCCC5)C4)co3)cc2c1 do in these assays?
KDM5B inhibitor: inactive

How did CCCc1c(C)[nH]c2c(Br)cccc2c1=O do in these assays?
KDM5B inhibitor: inactive

Results for Cc1cc(-c2nc(C3CCOC3)no2)c2ccccc2n1 (centres undefined) ?
KDM5B inhibitor: 28.2µM*

Results for O=C1Nc2ccc(-c3ccccc3)cc2C(=O)N2CCN(C(=O)NC3CCCCC3)C[C@H]12 ?
KDM5B inhibitor: inactive

Results for Cn1ccnc1C(=O)NCC1Cn2cccc2C(=O)N1Cc1ccccc1 (centres undefined) ?
KDM5B inhibitor: inactive

What do the screens show for `O=C(NC1CCN(c2nnc3ccccn23)CC1)c1ccc(Cl)s1`?
KDM5B inhibitor: 25.1µM*

What do the screens show for `CN(C)CC1(O)CCC2(CCN(C(=O)c3nccc4ccccc34)CC2)CC1`?
KDM5B inhibitor: inactive

How did Cc1ccsc1-c1[nH]nc2ncc(-c3cn[nH]c3)nc12 do in these assays?
KDM5B inhibitor: 31.6µM*

Results for Cc1ccc(NC(NC(=O)c2ccco2)C(=O)c2ccccc2)cc1 (centres undefined) ?
KDM5B inhibitor: inactive

Results for NC(=O)CNS(=O)(=O)c1cccc(C(=O)O)c1 ?
KDM5B inhibitor: inactive

How did CCC[C@H]1CN(CC(=O)NCCc2ccc(F)cc2)C[C@@H]1NC(C)=O do in these assays?
KDM5B inhibitor: inactive

How did CN(C)C[C@@H]1CN(c2ncccn2)C[C@H]1NC(=O)CCCc1ccccc1 do in these assays?
KDM5B inhibitor: 31.6µM*

How did Cc1cccc(N(C)C(=O)Cn2c(-c3cccc(Cl)c3)nc(C)c(CCO)c2=O)c1 do in these assays?
KDM5B inhibitor: inactive

How did CCN(CC)c1cc(CCC(=O)N2CCC(C)CC2)ccn1 do in these assays?
KDM5B inhibitor: 25.1µM*

How did O=C(O)c1ccc2c(c1)c(C(C(=O)O)N1CCN(c3ncccn3)CC1)cn2Cc1ccccc1 (centres undefined) do in these assays?
KDM5B inhibitor: inactive

What do the screens show for `CC(C)(CNC(=O)c1cc2c(s1)CCCCC2)N1CCOCC1`?
KDM5B inhibitor: inactive

Results for COc1cccc(NC(=O)Cn2c(N3CCN(c4ccccc4)CC3)nc(C)cc2=O)c1 ?
KDM5B inhibitor: inactive

What do the screens show for `O=C(Nc1cccc(Br)c1)Nc1ccc2c(c1)N(C(=O)c1ccccc1)CC2`?
KDM5B inhibitor: inactive

How did COc1cc(C2C(C(=O)OC(C)C)=C(C)Nc3nc4ccccc4n32)cc(OC)c1OC (centres undefined) do in these assays?
KDM5B inhibitor: inactive

What do the screens show for `CSC(=Nc1cccc([N+](=O)[O-])c1)SC`?
KDM5B inhibitor: inactive

How did COc1ccc(C(O)(C2CCCCC2)C(CN2CCCCC2)c2ccccc2)cc1 (centres undefined) do in these assays?
KDM5B inhibitor: inactive

What do the screens show for `CCCCCCC(=O)Nc1c(C)cccc1C`?
KDM5B inhibitor: inactive

How did COc1ccc(-c2ccc3nc(-c4ccccc4)oc3c2)c(OC)c1OC do in these assays?
KDM5B inhibitor: inactive

What do the screens show for `O=C(NCCc1cccnc1)c1ccc(Cl)cc1Cl`?
KDM5B inhibitor: inactive

Results for CC(=O)N1CCC(C(=O)Nc2ccc(Br)cc2F)CC1 ?
KDM5B inhibitor: inactive

What do the screens show for `CCn1nc(C(=O)Nc2cccc(C)n2)c2ccccc2c1=O`?
KDM5B inhibitor: inactive

Results for Cc1ccc(C(=O)N2CCCC(n3cc(-c4nc(C(C)C)no4)nn3)C2)s1 (centres undefined) ?
KDM5B inhibitor: inactive

What do the screens show for `O=C(N[C@H]1CCN2C(=O)N(c3cccc4nsnc34)C(=O)[C@@H]2C1)c1ccc(F)c(Cl)c1`?
KDM5B inhibitor: 31.6µM*

Results for Cn1cc(C(=O)N2CCOc3c(O)cc(-c4csc5ccccc45)cc3C2)cn1 ?
KDM5B inhibitor: inactive

How did COc1cccc(N2CC(C(=O)Nc3ccccc3C(=O)N3CCN(c4ccccc4)CC3)CC2=O)c1 (centres undefined) do in these assays?
KDM5B inhibitor: inactive

Results for Cc1c(-c2ccc(F)cc2)[nH]c2ccc(CNC(=O)CCN3CCCO3)cc12 ?
KDM5B inhibitor: 31.6µM*

How did Cc1nc(CNC(=O)c2cccc(S(=O)(=O)N3CCOCC3)c2)cs1 do in these assays?
KDM5B inhibitor: inactive

What do the screens show for `Cc1noc(C)c1-c1cc2c(cc(-c3ccccc3)n2C)c(-c2cnn(C)c2)n1`?
KDM5B inhibitor: 35.5µM*

How did CCC(=O)Nc1ccc(-c2csc(Nc3cccc(OC)c3)n2)cc1 do in these assays?
KDM5B inhibitor: inactive

What do the screens show for `N#Cc1ccc(C(=O)Nc2ccc(NC(=O)c3cc4ccccc4o3)cc2)c(F)c1`?
KDM5B inhibitor: inactive

What do the screens show for `O=c1n(-c2ccc(Cl)cc2)nc2n1CCN(Cc1ccccc1)C2`?
KDM5B inhibitor: inactive
